# Hit rate of the full screen: of about 200,000 compounds, about 18,000 (9%) were called active. No stated cut-off is given here; in the data, active means inhibition above about 50%; inactive means the rest. The full list was thinned out, with actives kept by preference.
# Assay: antileishmanial activity against promastigotes – primary screen (AID 1063);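 further: promastigotes grown with compound for 44 hours at 28 °C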
# Details: Leishmania major promastigotes, resazurin fluorescence viability; at 10 µM; stronger effect = higher value
row,Compound,inhibition
1,CCCCNS(=O)(=O)c1ccc(S(=O)(=O)n2cnc3ccccc32)cc1,-3.46% (inactive)
2,COC(=O)C1CCN(C(=O)c2cc(=O)[nH]c3ccccc23)CC1,-2.57% (inactive)
3,CC(=O)c1cnc(SCC(=O)O)nc1C,-12.2% (inactive)
4,CCn1c(=N)c(C(=O)NCCCOC)cc2c(=O)n3cccc(C)c3nc21,28.4% (inactive)
5,O=C(Nc1ccccc1)N(Cc1cccnc1)Cc1ccco1,4.43% (inactive)
6,Cc1c(C(=O)Nc2ccccc2)sc2nc3n(c(=O)c12)CCCCC3,61.8% (active)
7,CCOc1cc(NC(=S)NCc2ccco2)c(OCC)cc1NC(=O)c1ccco1,-3.82% (inactive)
8,CC1CN(/C=C/C(=O)C(F)(F)F)CC(C)O1 (stereo not given),-1.49% (inactive)
9,NC(N)=Nc1nc2ccc(Br)cc2c(=O)[nH]1,16.6% (inactive)
10,C=Cn1c(C(=O)O)ccc1-c1ccc(OC)cc1,-4.56% (inactive)
11,O=C(Nc1ccc(N2C(=O)c3cccc4cccc(c34)C2=O)cc1)c1ccc(N2CCCCC2)c([N+](=O)[O-])c1,75% (active)
12,COc1cccc(/C=N/NC(=O)c2cccc([N+](=O)[O-])c2)c1OS(=O)(=O)c1ccc(C)cc1,55.1% (active)
13,C=CCn1cc(-c2cccc(C(F)(F)F)c2)cc(C#N)c1=O,10.4% (inactive)
14,COC(=O)c1cc(NC(=O)CN2CCN(C(C)=O)CC2)cc(C(=O)OC)c1,2.15% (inactive)
15,COC(=O)N/N=C/c1cn(CCCOc2ccc(C)cc2)c2ccccc12,55.6% (active)
16,CCOc1ccc(OCC)c(NC(=O)C2CCN(S(=O)(=O)c3c(C)noc3C)CC2)c1,26.8% (inactive)
17,CCc1cccc(C)c1NC(=S)N(CCCN1CCN(C)CC1)Cc1cccs1,22.3% (inactive)
18,CCN(CC)S(=O)(=O)c1cc([N+](=O)[O-])ccc1NNC(=O)Nc1ccccc1,31.2% (inactive)
19,N=c1c2c3c(sc2ncn1N)CCCC3,-4.1% (inactive)
20,O=C(O)c1cccc(S(=O)(=O)Nc2ccc(O)cc2Sc2nc3ccccc3s2)c1,3.69% (inactive)
21,N#Cc1c(N)nc2c3c(sc(=N)c2c1N)NC(=O)CC3c1ccccc1Cl (stereo not given),75.7% (active)
22,NNC(=O)c1cnn(-c2ccccc2)c1C(F)(F)F,-1.35% (inactive)
23,Cc1nnc(N/N=C/C2CC=CCC2)[nH]c1=O (stereo not given),-5.21% (inactive)
24,Cc1ccc(-n2c(N)c(C(=O)N3CCOCC3)sc2=S)c(C)c1,6.62% (inactive)

row,Compound,inhibition
1,CCOC(=O)Cc1csc(NC(=O)COc2ccc3c(C)cc(=O)oc3c2)n1,13.5% (inactive)
2,Cc1c(C(=O)O)nnn1-c1nonc1N,-0.68% (inactive)
3,CC1CCN(C(=S)c2cccc(O)c2)CC1,0.69% (inactive)
4,CCCCOC(=O)c1ccc(NC(c2ccc(C)cc2)P(=O)(OC)OC)cc1 (stereo not given),2.9% (inactive)
5,O=S(=O)(c1cccc(C(F)(F)F)c1)N1CCN(c2cnccn2)CC1,-1.36% (inactive)
6,CCCCOC(=O)CCCc1ccc([N+](=O)[O-])cc1[N+](=O)[O-],0.48% (inactive)
7,CCCC(=O)NC(C)C(c1cccs1)N1CCN(c2ccccc2)CC1 (stereo not given),21.8% (inactive)
8,COc1ccc(/C=C/C(=O)c2cc(Br)ccc(=O)c2O)cc1,-3.91% (inactive)
9,Cn1nnnc1-c1cc(Cl)cc(Cl)c1,5.35% (inactive)
10,O=C1NC(c2cccc(Cl)c2)Nc2ccccc21 (stereo not given),-1.93% (inactive)
11,CSc1ncccc1C(=O)OCc1ccc(Br)cc1,-1.11% (inactive)
12,COCCOC(=O)C1=C(C)NC(=O)NC1c1ccc(Cl)cc1 (stereo not given),-1.33% (inactive)
13,N#CCSc1nn(-c2ccc(F)cc2)c(=S)s1,-4.75% (inactive)
14,CC(C)CNC(=O)C(=O)NCc1ccccc1,-6.83% (inactive)
15,CCC(C)(C)NC(=O)C(c1ccccn1)N(C(=O)c1csnn1)c1ccccc1 (stereo not given),-5.39% (inactive)
16,CCC(c1nnnn1C1CCCC1)N(Cc1cccs1)Cc1cc2cccc(C)c2[nH]c1=O (stereo not given),30.1% (inactive)
17,Cc1cc(NS(=O)(=O)c2ccc(NC(=O)c3cccc(OC(F)F)c3)cc2)nc(C)n1,-1.79% (inactive)
18,Nc1c(NCCc2ccccc2)c2ccccc2oc1=O,-2.7% (inactive)
19,CC(=O)N(CN1C(=O)C2C3C=CC(C3)C2C1=O)c1cccc(Cl)c1 (stereo not given),-6.29% (inactive)
20,CCOC(=O)c1sc2nc(CSc3ccccc3)[nH]c(=O)c2c1C,14.1% (inactive)
21,CCc1c(C)nc2cc(-c3cccs3)[nH]n2c1=O,6.8% (inactive)
22,CC(C)n1c(O)c(N=Nc2ccccn2)c2ccccc21,56.6% (active)
23,CCN(CC)S(=O)(=O)c1ccc2[nH]cc(C(=O)NCCc3ccccc3)c(=O)c2c1,7.93% (inactive)
24,CCNS(=O)(=O)c1ccc(NC(=O)c2cncc(Br)c2)cc1,50.3% (active)

row,Compound,inhibition
1,CC(C)Cn1c(CCC(=O)O)ccc1-c1cccs1,95.5% (active)
2,CC(C)CCN1CCN(Cc2ccc(C(F)(F)F)cc2)CC1CCO (stereo not given),87.1% (active)
3,O=C(NCc1ccco1)C1CCCN(S(=O)(=O)c2ccccc2)C1 (stereo not given),-0.05% (inactive)
4,COc1cc(OC)c(C(=O)Nc2ccccc2-c2ccccc2)cc1OC,82.5% (active)
5,COc1ccc(C(=O)NC2CCN(C(=S)Nc3ccccc3)CC2)cc1,-5.57% (inactive)
6,COCCCn1c(CCC(=O)O)ccc1-c1ccc(F)cc1,2.69% (inactive)
7,N#Cc1ccc(-c2nc3cc(C#N)c(C#N)cc3nc2-c2ccccc2)cc1C#N,59% (active)
8,CC1CCCCC1NC(=O)/C(C#N)=C/C=C/c1ccccc1[N+](=O)[O-] (stereo not given),69% (active)
9,CCOC(=O)N1CCN(C(=O)c2nn(-c3ccc(C)cc3)c(=O)c3c2c2ccccc2n3C)CC1,-5.83% (inactive)
10,CCCn1nc(C(=O)Nc2ccc3nc(C)sc3c2)c2ccccc2c1=O,80.4% (active)
11,COC(=O)c1ccc(NC(=O)CSc2nnc(CNc3ccc(OC)cc3)n2C)cc1,9.68% (inactive)
12,COc1cccc(NC(=O)CC2C(=O)NCCN2C(=S)Nc2ccc(F)cc2)c1 (stereo not given),-2.74% (inactive)
13,O=C(c1ccc(Cl)c(Cl)c1)N1CCCC1,-4.87% (inactive)
14,COc1ccc([N+](=O)[O-])cc1N(CC(O)Cn1nnc2ccccc21)S(=O)(=O)c1ccc(C)cc1 (stereo not given),99% (active)
15,Cc1ccc(Nc2cc(C)nc3c(C)ccc([N+](=O)[O-])c23)cc1,87.2% (active)
16,Cc1c(CCOC(=O)c2cc([N+](=O)[O-])ccc2Cl)sc[n+]1CCCCS(=O)(=O)[O-],-8.59% (inactive)
17,Cc1ccccc1CN1CCN(CC(=O)NCc2ccccn2)C1=O,-4.22% (inactive)
18,COc1ccc(C2Nc3ccccc3C(=O)N2c2ccc(Cl)cc2)cc1Cn1cc([N+](=O)[O-])cn1 (stereo not given),53.1% (active)
19,Cn1c(=O)c2c(nc(NCCc3ccccc3)n2Cc2ccccc2)n(C)c1=O,15.1% (inactive)
20,C=CCn1nc(-c2ccccc2)c2c(C)onc2c1=O,2.35% (inactive)
21,COc1cc(C2C(C(=O)Nc3ccccc3OC)=C(C)Nc3ncnn32)ccc1O (stereo not given),-3.99% (inactive)
22,CCc1nc2ccccc2c(C(=O)NCc2ccc(OC)cc2)c1C,-2.62% (inactive)
23,Cn1c(N)cc(-c2ccc(F)cc2)c(C#N)c1=O,0.6% (inactive)
24,COc1cc(OC)cc(-c2nc3ccccc3c(=O)n2NC(=O)c2cccnc2Cl)c1,46.3% (inactive)

row,Compound,inhibition
1,O=C(Nc1cccc(C(F)(F)F)c1)c1ccc(N2CCNCC2)c([N+](=O)[O-])c1,100% (active)
2,COc1cccc(NC(=O)CN2CCN(c3nc(-c4cccc(OC)c4)cs3)CC2)c1,9.93% (inactive)
3,COc1ccc(-c2nnc3ccc(SCc4ccccc4)nn23)cc1,-3.51% (inactive)
4,COC(=O)C1=C(C)NC(=O)/C1=C/c1ccc(CNS(=O)(=O)c2ccc(C)cc2)o1,15.8% (inactive)
5,CCOC(=O)C1=C(C)NC(=O)NC1c1ccccc1 (stereo not given),-1.3% (inactive)
6,O=C(c1cccs1)N1CCCC(c2nc(-c3ccc(F)cc3)no2)C1 (stereo not given),-8.27% (inactive)
7,O=C1c2ccccc2C2=Nc3ccccc3SC(c3ccccc3F)C12 (stereo not given),98.3% (active)
8,COc1ccc(C(=O)NNc2cc(C)nc(NNC(=O)c3ccc(OC)cc3)n2)cc1,-8.08% (inactive)
9,Cc1ccc(C(=O)NN(CCC#N)C2=NS(=O)(=O)c3ccccc32)cc1,-9.19% (inactive)
10,O=C1N(c2ccc(Cl)cc2)C(c2ccc(Cl)cc2)N2CCCN12 (stereo not given),-2.86% (inactive)
11,COc1ccc(NC(=O)CN(C)CC(=O)Nc2cccc(C(F)(F)F)c2)cc1,6.17% (inactive)
12,O=C(Cc1ccc(S(=O)(=O)N2CCOCC2)s1)NCCC(c1ccccc1)c1ccccc1,98.1% (active)
13,CC(C)(C)c1ccc(C(=O)NCc2nnc(SCC(=O)N3CCCc4ccccc43)n2-c2ccccc2)cc1,-4.1% (inactive)
14,CCCC1(C(=O)OC)NC(c2ccco2)C2C(=O)N(C)C(=O)C21 (stereo not given),4.05% (inactive)
15,O=C(c1ccc(F)cc1)N1CCCC(c2nc(-c3cccs3)no2)C1 (stereo not given),5.3% (inactive)
16,CC(=O)c1ccc(OCCN2CCOCC2)cc1,-0.55% (inactive)
17,CC(=O)c1cccc(NC(=O)[C@@H](NC(N)=O)C(C)C)c1,6.23% (inactive)
18,COc1ccccc1-n1cnc2cc(NS(=O)(=O)c3ccccc3)ccc21,98.3% (active)
19,CC(C(=O)NCC1CCCCC1)N(C)Cc1cccc(Cl)c1 (stereo not given),-1.13% (inactive)
20,Cc1ccc(Nc2c(F)c(F)c(F)c(F)c2C(=O)O)c(C)c1,-6.66% (inactive)
21,CC(C)Oc1ccccc1C(=O)NC(CO)C(=O)O (stereo not given),-2.66% (inactive)
22,Cc1cccc(NC(=O)c2nnn(-c3cccc(C(F)(F)F)c3)c2N)c1,3.89% (inactive)
23,COc1ccccc1N1CCN(C(=O)c2ccc(S(=O)(=O)N3CCCCC3)cc2)CC1,59.5% (active)

# Source: PubChem BioAssay AID1063 (University of Pittsburgh Molecular Library Screening Center, 2008)
